# From PubChem BioAssay
# Rows were chosen to be rich in hits. Some 19% of all compounds tested hit in one or more screens of this group.
# KB-3-1 tox = KB-3-1 parental cell cytotoxicity. KB-3-1 viability, CellTiter-Glo ATP luminescence, 72 h. actives 1.4% (n = 400,000). Potency, µM (top dose mostly 46.1 µM), most hits filed as cytotoxic. AID 1347075; also: nearly all actives have a fitted effect of over 60% in size
#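 Screening of KB-3-1 cells (DMEM, 10% FBS, phenol-red free) ran from lowest to highest compound concentration; after 72 h at 37 °C viability was read luminescently and curves fitted.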
# DT40 TDP1 no CPT = qHTS for Inhibitors of human tyrosyl-DNA phosphodiesterase 1 (TDP1): qHTS in cells in absence of CPT | Potency, µM (series often up to 46.2 µM), for the others: at the top dose activity change, negative = growth inhibition, most hits filed as inhibitors | DT40 Tdp1-/- hTDP1 cells, no CPT, ATP luminescence, 48 h | actives 15% (n = 420,000); also: nearly all actives have a fitted effect of over 55% in size
#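 A cellular qHTS used chicken DT40 cells lacking endogenous Tdp1 but carrying stably transfected human TDP1. Compounds were applied without camptothecin, and cell growth kinetics were judged by ATP-dependent luminescence after ≥48 hr.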
# HT1080NT lethal = kills 2HG-producing HT-1080-NT fibrosarcoma cells | HT-1080-NT fibrosarcoma viability, CellTiter-Glo ATP luminescence, 48 h | Potency, µM (series often up to 46.1 µM), inactives show top-dose activity, negative = less viability, hits mostly cytotoxic | actives 1.6% (n = 360,000) | AID 686970;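 also: NT is the 2HG producing partner of a matched IDH1 knockdown line; 0% = DMSO-treated cells and -100% = media-only wells without cells; nearly all actives have a fitted effect of over 55% in size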
#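 Toxicity toward the 2HG-producing NT line was scored as %Activity, normalised to DMSO and no-cell wells, from CellTiter-Glo luminescence after 48 hours' treatment.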
# KB-V1 MDR tox = KB-V1 MDR subline cytotoxicity; KB-V1 MDR cells viability, CellTiter-Glo, 72 h; Potency, µM (highest dose often 46.1 µM), most hits filed as cytotoxic; actives 3.4% (n = 400,000); AID 1347076; also: nearly all actives have a fitted effect of over 60% in size
#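 Luminescent ATP read-out (CellTiter-Glo, 10 min) measures survival of drug-selected KB-V1 MDR cells after 72 h, 37 degrees C compound exposure. Medium: phenol-red-free DMEM, 10% FBS. Values from fitted concentration-response curves.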
# HT1080 IDH1KD tx = kills HT-1080 cells with IDH1 knockdown. Potency, µM (series often up to 46.1 µM), for inactives: top-dose activity, negative = toxicity, usual class: cytotoxic. HT-1080 IDH1 knockdown viability, ATP luminescence, 48 h. actives 2% (n = 360,000);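 also: 0% = DMSO wells and -100% = cell-free medium wells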
#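 Assay cells: HT-1080 with IDH1 knockdown, 750 per well, RPMI/5% FBS. Exposure: 48 h at 37 °C following 2 h pre-incubation. Read: CellTiter-Glo luminescence; fitted concentration-response, curve class assigned.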
# TDP1 cell CPT = growth inhibition of DT40 Tdp1-/-;hTDP1 cells with camptothecin (screen for TDP1 inhibitors); AID 686979; chicken DT40 Tdp1-/-;hTDP1 cells + 20 nM CPT, ATP luminescence, 48 h; Potency, µM (series often up to 46.2 µM), for inactives: at the highest dose activity change, negative = growth inhibition, most hits filed as inhibitors; actives 12% (n = 420,000); also: nearly all actives have a fitted effect of over 55% in size
#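 Chicken DT40 Tdp1-/- cells complemented with human TDP1, 400 cells/well, exposed to compounds plus 20 nM camptothecin for at least 48 h at 37 C; viability read as ATP content by CellTiter-Glo luminescence.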
# * = called active by the depositor; i = inactive; ? = inconclusive; . = no result shown; [ ] = remark or other dose. Calls follow the shape of the dose curve; as a rule, active = well fitted curve in the direction sought with a large enough effect; inconclusive = small, poorly fitted or top-dose-only effect, or another doubt; inactive = no such curve, though single readings can be large; an effect the other way counts as inactive or inconclusive. Unless noted, % is scaled to controls: 0 for no effect and ±100 for the full control effect; potency is read from the fitted curve at half-maximal effect.
SMILES,KB-3-1 tox,DT40 TDP1 no CPT,HT1080NT lethal,KB-V1 MDR tox,HT1080 IDH1KD tx,TDP1 cell CPT
CCNC(=S)Nc1ccc(Oc2ccccc2)cc1,i,18µM*,-10%,i,-11%,?
Cc1cnc(C)c(-c2cc(F)cc3c2OC(CNC(=O)CN2CCCC2)C3)n1 (centres undefined),.,-17%,.,.,.,9%
CCN(CC)S(=O)(=O)c1cc(NC(=O)CCCOc2ccc(C(C)=O)cc2)ccc1C,?,18µM*,-8%,2.9µM*,-16%,?
Cc1ccccc1NC(=O)CN1CCC(n2nnc3ccccc32)CC1,i,-29%,-2%,i,-5%,-13%
CCOc1ccc(NC(=O)[C@H](Cc2ccccc2)N2Cc3ccccc3C2=O)cc1,i,-3%,.,i,.,5%
Cc1ncc2c(c1CNC(=O)c1ccc3c(c1)OCO3)CCN(C(=O)c1csc3c1CCCC3)C2,.,-13%,.,.,.,-4%[9.04 µM]
CCN(Cc1ccccc1)S(=O)(=O)c1cc(C(=O)NC(C)C2CC3CCC2C3)ccc1OC (centres undefined),i,15µM*,-6%,i,-8%,16µM*
CSc1ccc(-c2nc3cccc(C)n3c2Nc2ccc3c(c2)OCO3)cc1,i,18µM*,.,i,.,?
COc1ccc(CCc2nc3ccccc3n2C(CCc2ccccc2)c2nc3ccccc3[nH]2)cc1 (centres undefined),i,?,-13%,?,-8%,?
COc1ccc(N2CCN(C(=O)CN(c3cccc(OC)c3)S(=O)(=O)c3ccccc3)CC2)cc1,.,15µM*,-2%,.,6%,21µM*
Cc1ccc(C)c(-c2[nH]c3c(c2-c2c(-n4cccc4)n(C)c(=O)[nH]c2=O)c(=O)[nH]c(=O)n3C)c1,i,12%,.,i,.,-6%
CCn1c(=NC(=O)CN2C(=O)CCC2=O)sc2c(OC)ccc(OC)c21,i,?,12%,i,0%,?
Cc1ccccc1NC(=S)NCCC(c1ccccc1)c1ccccc1,i,?,-19%,?,?,?
NCCOc1ccccc1Cc1ccccc1,i,?,-1%,i,-11%,?
Cc1cc(NC(=O)CSc2ccc(Cl)cc2)no1,i,16µM*,4%,i,23%,13µM*
Fc1ccc(-c2ccc3c(c2)C2CC3CCN2)cc1 (centres undefined),i,23µM*,3%,i,3%,18µM*
COc1ccc(NC(C)=O)cc1NC(=O)c1cccc(S(=O)(=O)N2CCc3ccccc32)c1,i,-11%,-8%,i,-8%,-16%
COc1nc(-c2ccc(C)cc2)ccc1-c1noc(-c2ccc(C(C)(C)C)cc2)n1,i,?,.,i,.,?
COc1ccc(CNC(=O)CSc2ncc3c(n2)-c2cc(Cl)ccc2N(C)S3(=O)=O)cc1,i,-26%,.,i,.,?
CN(C)c1ccc(/C=C/c2cc[n+](C)c3ccc4ccccc4c23)cc1,0.92µM*,?,.,?,.,0.089µM*
CN(C)c1cccc(C(=O)n2cc(C(=O)c3cc(F)ccc3O)cn2)c1,i,?,-3%,i,-8%,-2%
CCc1nnc(SCC(=O)Nc2ccc(OC)c(OC)c2)c2cc3occc3n12,i,-22%,.,i,.,-1%
COc1ccc(-n2ncc3c2CC(C)(C)CC3NC(=O)c2c(C)cc(=O)oc2C)cc1 (centres undefined),i,?,-2%,i,1%,26µM*
CCN(CC)c1ccc(/C=C/C2=C3C=CC=CC3NC=C2)cc1 (centres undefined),?,14µM*,.,i,.,?
COc1ccc(Br)cc1CNC(=O)c1nn(-c2ccc(C)cc2)c(=O)c2c1c1ccccc1n2C,i,-19%,.,i,.,-15%
SMILES,KB-3-1 tox,DT40 TDP1 no CPT,HT1080NT lethal,KB-V1 MDR tox,HT1080 IDH1KD tx,TDP1 cell CPT
OCc1cccc(-c2cnc3c(Nc4cccc(OC(F)(F)C(F)F)c4)nccn23)c1,i,16µM*,?,i,?,?
O=C(COc1ccc(Cl)cc1)Nc1sc2c(c1C(=O)Nc1cccc(Cl)c1)CCCC2,.,7.3µM*,.,.,.,18µM*
COc1cc(C(=O)Nc2ccc(S(=O)(=O)N3CCc4ccccc43)cc2)cc(OC)c1OC,?,16µM*,-6%,5.8µM*,-18%,?
CC(C)Oc1ccc(C(=O)/C=C2/C(=O)Nc3ccccc32)cc1,?,12µM*,?,i,?,?
O=C(CCCn1c(=O)[nH]c2ccc(Br)cc2c1=O)N1CCN(c2cccc(Cl)c2)CC1,?,8.2µM*,.,?,.,15µM*
CN1CC(=O)N(CC(=O)Nc2cccc(S(=O)(=O)N3CCOCC3)c2)C1=O,i,-25%,6%,i,6%,17%
COc1cccc(N2CCN(C(=O)c3ccccc3SCC(=O)NCc3ccco3)CC2)c1,i,?,-1%,i,-1%,?
COc1ccc(NC(=O)CSc2nc3ccccc3n2CC(=O)N(C)c2ccc(F)cc2)cc1,i,15µM*,.,i,.,?
CC1CN(c2ccc(Oc3ccccc3)cc2)c2nc3c(c(=O)[nH]c(=O)n3C)n2C1 (centres undefined),i,26µM*,-6%,i,-2%,18µM*
COc1ccc(C2CC(=O)c3cnn(-c4nc(C)cc(C)n4)c3C2)cc1 (centres undefined),i,16µM*,?,?,?,21µM*
Cc1ccccc1OCC(=O)Nc1ccc(C(=O)OCc2cc(=O)n3ccsc3n2)cc1,i,-13%,.,?,.,?
O=C(Cn1nnc(-c2ccccc2)n1)Nc1ccccc1N1CCOCC1,i,13µM*,10%,?,14%,?
c1ccc(CN2CCC(Nc3nc(-c4ccccc4)nc4ccccc34)CC2)cc1,?,?,.,?,.,11%
COc1cc(C(=O)N/N=C(\C)c2ccccn2)cc(OC)c1OC,6.5µM*,8.2µM*,?,7.3µM*,?,12µM*
O=S(=O)(c1ccc(Cl)cc1)c1nc(-c2ccccc2Br)oc1NCc1ccccc1,i,13µM*,.,i,.,?
CCOc1cc(/C=C(\C#N)c2[nH]nc(N)c2C#N)ccc1O,i,10µM*,-18%,?,-23%,?
